# Assay results from PubChem BioAssay (EPA / NIEHS).
# Results filed as inconclusive are left out. Activity calls are given as the source filed them. Rule for the calls: active = hit-call score of the fitted dose curve at least 0.9, where 1 is the maximum; inconclusive = response in the unintended direction; inactive = score below 0.9.
# Read-out: alkyl and aryl transferase (GSTA2), GSTA2 (gene 2939)
# Test: CLD_GSTA2_24hr: CellzDirect (CLD) Gene Expression Assay for alkyl and aryl transferase (GSTA2) at 24 hours (AID 2283693)
# Method: CLD_24hr is a cell-based, multiplexed-readout assay that uses hepatocyte, a human liver primary cell, with measurements taken at 24 hours after chemical dosing in a 96-well plate.CLD_GSTA2_24hr is one of 16 assay component(s) measured or calculated from the CLD_24hr assay. It is designed to make measurements of mRNA induction, a form of inducible reporter, as detected with chemiluminescence signals by Quantitative Nuclease Protection Assay (qNPA) technology.Data from the assay component CLD_GSTA2_24hr was analyzed at the endpoint, CLD_GSTA2_24hr, in the positive analysis fitting direction relative to DMSO as the negative control and baseline of activity. Using a type of inducible reporter, gain-of-signal activity can be used to understand changes in the reporter gene as they relate to the gene GSTA2. Furthermore, this assay endpoint can be referred to as a primary readout. To generalize the intended target to other relatable targets, this assay endpoint is annotated to the transferase intended target family, where subfamily is alkyl and aryl transferase.
# Human hepatocyte cultures were treated daily for two consecutive days with fresh dosing solutions containing appropriate concentrations of the 320 ToxCast chemicals (chemical identities were blinded to CellzDirect and other ToxCast collaborators), vehicle control (0.2% DMSO), and positive control inducers as summarized in Table 1. Due to the large number of treatment groups and chemicals examined, the ToxCast chemicals were divided into two groups (spanning two independent cultures of hepatocytes from separate donor preparations (Hu778: ToxCast plates 1 and 2; Hu776: ToxCast plates 3 and 4). Each preparation of human hepatocyte cultures was treated with respective vehicle control, medium only control, set of six positive controls/reference chemicals for the five hepatic receptor pathways, and a subset of eight of the ToxCast chemicals (indoxacarb, pyrithiobac-sodium, norflurazon, cyhalofop-butyl, methomyl, thiram, acetochlor, and propiconazole). These replicate data, coupled with internal replicates designed within the blinded ToxCast chemical library, provided additional data to evaluate interindividual differences between hepatocyte preparations and their potential impact on chemical profiles.Cell morphology and integrity were evaluated using phase-contrast microscopy as an indicator of hepatocyte cell health (Tyson & Green, 1987). Cultures for each treatment group (i.e., media, vehicle [0.2% DMSO], positive control inducers [multiple concentrations], and the ToxCast chemicals [multiple concentrations]) were observed and cell morphology was assessed relative to vehicle control cultures at each harvest time point (0, 6, 24, or 48 h). […] Images were evaluated at the conclusion of the study to assess changes in cell integrity and account for the effects of chemical exposure on uncharacteristic changes in concentration-dependent gene expression profiles. The results from these determinations of apparent cytotoxicity were annotated (yes/no) alongside the corresponding qNPA data for reference.At the conclusion of each treatment period, hepatocyte cultures (96-well) were washed with 1 volume of HBSS, lysed by addition of 25 ul ArrayPlate lysis buffer (HTG, Tucson, AZ), and 70 ul/well of Denaturation Oil, denatured by incubation at 95C for 10 min, and frozen at approximately -70C until analysis by nuclease protection assay (qNPA) (Roberts et al., 2007). For qNPA analysis, cell lysates were thawed at 50C for approximately 30 min, qNPA probes were added, and samples were incubated at 95C for 10 min to begin the detection process by denaturing the target RNA, dissociating the duplexes and secondary structure hybridization. At the conclusion of the hybridization period, S1 nuclease reagent was added to each sample to digest all nonprotected nucleotides at 50C for 60-90 min. […]
row,SMILES,outcome
1,O=C1c2ccccc2C(=O)N1SC(Cl)(Cl)Cl,inactive
2,N#Cc1c(Cl)c(Cl)c(Cl)c(C#N)c1Cl,inactive
3,CCOCN(C(=O)CCl)c1c(C)cccc1CC,inactive
4,O=S1OCC2C(CO1)C1(Cl)C(Cl)=C(Cl)C2(Cl)C1(Cl)Cl (stereo not drawn),inactive
5,COC(=O)c1ccccc1S(=O)(=O)NC(=O)Nc1nc(C)nc(OC)n1,inactive
6,Oc1cc(Cl)ccc1Oc1ccc(Cl)cc1Cl,inactive
7,Oc1ccc(Cl)cc1Cc1ccccc1,inactive
8,CN1CSC(=S)N(C)C1,inactive
9,O=[N+]([O-])c1c(Cl)c(Cl)c(Cl)c(Cl)c1Cl,inactive
10,CC(C)N(C(=O)COc1nnc(C(F)(F)F)s1)c1ccc(F)cc1,inactive
11,Cc1cc(C)nc(NC(=O)NS(=O)(=O)c2ccccc2C(=O)OC2COC2)n1,inactive
12,O=C(NC(=O)c1c(F)cccc1F)Nc1ccc(OC(F)(F)C(F)OC(F)(F)F)c(Cl)c1 (stereo not drawn),inactive
13,COc1cc(OC)nc(NC(=O)NS(=O)(=O)c2cc(NC=O)ccc2C(=O)N(C)C)n1,inactive
14,CCN(CC)C(=O)SCc1ccc(Cl)cc1,inactive
15,COC(=O)c1ccccc1S(=O)(=O)NC(=O)N(C)c1nc(C)nc(OC)n1,inactive
16,CC[C@H](C)[C@H]1O[C@]2(C=C[C@@H]1C)C[C@@H]1C[C@@H](C/C=C(\C)[C@@H](O[C@H]3C[C@H](OC)[C@@H](O[C@H]4C[C@H](OC)[C@@H](O)[C@H](C)O4)[C@H](C)O3)[C@@H](C)/C=C/C=C3\CO[C@@H]4[C@H](O)C(C)=C[C@@H](C(=O)O1)[C@]34O)O2 (tested in a mixture with another compound),inactive
17,[2H]C1([2H])[n+]2ccccc2-c2cccc[n+]2C1([2H])[2H],inactive
18,CC1(c2ccc(Oc3ccccc3)cc2)OC(=O)N(Nc2ccccc2)C1=O (stereo not drawn),inactive
19,O=C(O)COc1ccc(Cl)cc1Cl,inactive

row,SMILES,outcome
1,CNC(=O)Oc1cccc(N=CN(C)C)c1,inactive
2,O=[N+]([O-])/N=C1\NCCN1Cc1ccc(Cl)nc1,inactive
3,CCOC1Oc2ccc(OS(C)(=O)=O)cc2C1(C)C (stereo not drawn),inactive
4,Clc1ccccc1-c1nnc(-c2ccccc2Cl)nn1,inactive
5,C[C@H]1[C@H](c2ccc(Cl)cc2)SC(=O)N1C(=O)NC1CCCCC1,inactive
6,COC(=O)c1ccccc1CS(=O)(=O)NC(=O)Nc1nc(OC)cc(OC)n1,inactive
7,O=S(=O)(O)C(F)(F)C(F)(F)C(F)(F)C(F)(F)C(F)(F)C(F)(F)C(F)(F)C(F)(F)F,inactive
8,C#CCN1C(=O)COc2cc(F)c(N3C(=O)C4=C(CCCC4)C3=O)cc21,inactive
9,CCS(=O)(=O)c1cccnc1S(=O)(=O)NC(=O)Nc1nc(OC)cc(OC)n1,inactive
10,CCC(C)(NC(=O)c1cc(Cl)c(C)c(Cl)c1)C(=O)CCl (stereo not drawn),inactive
11,COP(=O)(OC)OC=C(Cl)Cl,inactive
12,OCCOc1ccccc1,inactive
13,CC(C)OC(=O)Nc1cccc(Cl)c1,inactive
14,CCCN(CCC)c1c([N+](=O)[O-])cc(C(F)(F)F)cc1[N+](=O)[O-],inactive
15,CNC(=O)CSP(=S)(OC)OC,inactive
16,CC(C)(C)C(O)/C(=C\c1ccc(Cl)cc1Cl)n1cncn1 (stereo not drawn),inactive
17,N#CN,inactive
18,CCC(C)Nc1c([N+](=O)[O-])cc(C(C)(C)C)cc1[N+](=O)[O-] (stereo not drawn),inactive
19,CC(C)(C)C(O)C(Oc1ccc(Cl)cc1)n1cncn1 (stereo not drawn),inactive
